# From PubChem BioAssay (NCI)
# Where “and” joins values, the source holds several entries; their conditions need not be identical. Equal values may be shown once. About 83,000 compounds went through this panel and 20% of them were active in at least one assay; those are over-represented in the sample as a whole.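 Activity criterion: percent growth below 10, measured after cells in 96-well plates were exposed to a single compound concentration for 48 hours.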 Unmarked numbers belong to inactive results. Calls of active or inactive are those of the source.
# System: MDA-MB-468 breast
# Experiment: NCI-60 one-dose screen, 48 h (100 = growth as untreated, 0 = no growth, -100 = all killed)
# Conditions: 10 µM unless noted
row,Structure (SMILES),growth
1,COc1cc2c(c(OC)c1OC)-c1ccc(SC)c(=O)cc1[C@@H](NC1OC(CO)C(O)C(O)C1O)CC2 (stereo not given in full),23.6%
2,Nc1ccccc1-c1ccc(-c2ccc(Cl)cc2)c2c1[nH]c1ccccc12,91.5%
3,Cc1ccc(-c2nc3nc(-c4ccc(F)cc4)nc(N4CCCNCC4)c3o2)cc1,-75.5% (active)
4,CC(C)C(=O)Nc1nc2c(s1)CCCc1ccn(S(=O)(=O)c3ccccc3)c1-2,95.3%
5,BrC(Br)(Br)c1cnc2ccccc2n1,-24.8% (active)
6,COc1cccc(O)c1/C=C(/C)c1ccc2c(OC)cccc2[o+]1,112%
7,CCOCCOCCOCCOCCOCCOCCOCCOCCOCCO (tested in a mixture with another compound),-13.5% (active)
8,O=C(Cc1ccc(F)c(F)c1)Nc1cc(C2(C(F)(F)F)CC2)nn1Cc1ccccc1,-33.1% (active)
9,COc1cc(C(=O)c2cc(C)c3[nH]c4ccc(Cl)cc4c3c2C)cc(OC)c1OC,-13.2% (active)
10,OCC1C2C=CC(C2)C1CO (stereo not given),98.4%
11,Cc1ncc(C(=O)Nc2ccc(CN3CCN(C)CC3)c(C(F)(F)F)c2)cc1C#Cc1c(N)ncc2ccc(F)cc12,48.2%
12,CCc1c(CC(=O)O)c2cc(C)ccc2n1Cc1ccc(Cl)cc1,95.3% and 94.5%
13,CC12O[C@H](C[C@@H](OC(=O)CCC(=O)O)[C@H]1O)n1c3ccccc3c3c4c(c5c6ccccc6n2c5c31)C(=O)NC4=O,25.9%
14,CCNC(=O)CCCCC(=O)c1c(C)[nH]c(/C=C2\N=C(c3ccc[nH]3)C=C2OC)c1C,-22.7% (active)
15,Nc1no[n+]([O-])c1-c1nnc2c(n1)-c1ccccc1C2=O,41.5%
16,N#Cc1c(N)nc(N)nc1Nc1ccc(Br)cc1,89.6%
17,CCCCn1sc(=O)n(Cc2ccc(CNC(=O)OCc3ccc4c(Cl)cc(Cl)c(O)c4n3)cc2)c1=O,72.4%
18,COC(=O)/C(CCC=C(C)C)=C1\[C@@H](OC(C)=O)C[C@@]2(C)[C@H]1CC(=O)N[C@H]1[C@@]3(C)CCNC(=O)[C@@H](C)[C@@H]3CC[C@@]12C,99.7%
19,CC/C(=C(/c1ccc(Cl)cc1)c1ccc(OCCN(CC)CC)cc1)c1ccc(OC)cc1,38%
20,NNc1ncccn1,102%
21,CC(C)CSc1nc(Nc2ccccc2)c(C#N)c(-c2ccc(F)cc2)n1,16.4%
22,O=C(NO)c1ccc(Cn2c(=O)n(-c3ccccc3)c(=O)c3ccccc32)cc1,16.9%
23,CCCCCCCNC(=O)CCCNc1ncnc2c1ncn2-c1cccc(C(C)O)c1 (stereo not given),59.7%
24,O=C1/C(=C/c2ccc(Cl)cc2)CN(C(=O)C(Cl)Cl)C/C1=C\c1ccc(Cl)cc1,-59.7% (active)
25,CC1CCCN(CCCCCOc2ccc3oc4ccc(Cl)cc4c(=O)c3c2)C1 (stereo not given),68.7%
26,CCCCC[C@H]1CC=C2C(=O)C=C[C@@H]2CC=CCCCC(=O)O[C@@H](CCCCC)CC=C2C(=O)C=C[C@@H]2CC=CCCCC(=O)O[C@@H](CCCCC)CC=C2C(=O)C=C[C@@H]2CC=CCCCC(=O)O1,7.64% [8.75 µM] (active)
27,COc1ccc(Sc2ccc3[nH]c(=O)nc(N)c3c2)cc1,92.7%

row,Structure (SMILES),growth
1,CCCO/N=C/c1ccccn1,115% and 120%
2,c1cncc(CNc2ccccc2-c2nnc(Nc3ccc4c(c3)OCO4)o2)c1,-1.51% (active)
3,CCCc1nc2ccccn2c1Nc1ccc(C(=O)NO)cc1,87.9%
4,CC(C)N=C(N)/N=C(\N)Nc1ccc2ccc3ccccc3c2c1,-91.1% (active)
5,O=C(Cn1c(=O)ccn(CCCCCCCCOc2ccc(Br)cc2)c1=O)Nc1ccc(Oc2ccc(Cl)cc2)cc1,34.2%
6,CC/C=C\C[C@H](O)C/C=C1/C(=O)C(Cl)=C[C@@H]1C/C=C\CCCC(=O)O,41.1%
7,O=C(NCCNc1nccc(-c2c(-c3cccc(O)c3)nc3sccn23)n1)c1ccccc1O,52%
8,C/C(=N/NC(N)=O)c1ccco1,110%
9,COc1ccc(-c2[nH][nH]c(=O)c2-c2nc3ccccc3s2)cc1,119%
10,CCCCOc1nc2ccc(C)cc2cc1/C=C/C(=O)/C=C(O)/C=C/c1cc2cc(C)ccc2nc1OCCCC,104%
11,CC(C)(C)Nc1nc2c(OCCc3ccccc3)cccn2c1-c1cccc(F)c1,-30.8% (active)
12,Oc1ccc(C(c2ccc(O)cc2)C(Cl)(Cl)Cl)cc1,90%
13,COc1ccc(/C(C)=N/NC(=O)CSc2nc3ccccc3c(=O)n2Cc2ccc(S(N)(=O)=O)cc2)c(OC)c1,93.9%
14,Cc1ccc(N=NC2C(=O)N(c3ccc(Cl)cc3)N(c3ccc(Cl)cc3)C2=O)cc1,107%
15,Nc1c(C(=O)Nc2ccccc2)sc2nc3c(cc12)CCCCC3,-9.1% (active)
16,CS(=O)(=O)c1nccc(-c2c(-c3ccc(F)c(OCCc4ccccc4)c3)nc3sccn23)n1,-83.4% (active)
17,c1cc2ccc1CNCCN1CCNCc3ccc(cc3)Oc3ccc(cc3)CNCCN(CCNCc3ccc(cc3)O2)CCNCc2ccc(cc2)Oc2ccc(cc2)CNCC1,-77.6% (active)
18,NNC(=O)CCCCl,96%
19,COC(=O)c1ccc2c(c1)nc(-c1ccc(Cl)cc1)n2-c1cc(C(C)(C)C)[nH]n1,37.4%
20,CCCCCCCCCCC(C)Br (stereo not given),111%
21,CNC(=O)c1c(NC(=O)c2ccc(C(C)C)cc2)sc2c1CCC(=O)C2,-28.4% (active)
22,COc1cc(/C=C/c2cc(/C=C/c3ccc(O)c(OC)c3)nc(N)n2)ccc1O,-35% (active)
23,Cc1cc(C)c2c(n1)sc1c(Nc3ccc(Cl)cc3Cl)ncnc12,16.9%
24,Cc1cccc(N2CCN(CC(O)COc3ccc(Cl)cc3)CC2)c1 (stereo not given),107%
25,N#CC(C#N)N=Nc1cc(Cl)ccc1Cl,120%
26,ClC1=C(Cl)C(Cl)=C(Cl)C1=Cc1ccc(Cl)cc1Cl,-74.9% (active)
27,CC(=O)NC(C)(C)C(=O)N1CCC[C@H]1C(=O)NC(C)(C)C(=O)N[C@@H](C)C(=O)NC(C)(C)C(=O)N[C@@H](C)C(=O)N[C@@H](CCC(N)=O)C(=O)NC(C)(C)C(=O)N[C@H](C(=O)NC(C)(C)C(=O)NCC(=O)N[C@@H](CC(C)C)C(=O)NC(C)(C)C(=O)N1CCC[C@H]1C(=O)N[C@H](C(=O)NC(C)(C)C(=O)NC(C)(C)C(=O)N[C@@H](CCC(N)=O)C(=O)N[C@@H](CCC(N)=O)C(=O)N[C@H](CO)Cc1ccccc1)C(C)C)C(C)C,3.71% [4.25 µM] (active)

row,Structure (SMILES),growth
1,CN(C)c1ccc(/C=C\N=Nc2ccc(Br)cc2)cc1,106%
2,COc1cc2c(=O)n(CCCn3ccnc3)c3c4cc5c(cc4ccc3c2cc1OC)OCO5,-37.3% (active)
3,Cc1cc2cccnc2c2ncccc12,-20.5% (active)
4,O=C1/C(=C\C(Cl)=C/c2ccc([N+](=O)[O-])cc2)SC(=S)N1CCc1ccc(O)cc1,-84.7% (active)
5,CN(Cc1cnc2nc(N)nc(N)c2n1)c1ccc(C(=O)NC(CCC(=O)O)C(=O)O)cc1 (stereo not given),6.99% (active)
6,Cc1cc(CSc2ccccc2C(=O)N2CC=C(c3ccccc3)CC2)on1,94.2%
7,COc1ccc2c(Nc3ccc(NS(C)(=O)=O)cc3)c3ccccc3nc2c1,-59.5% (active)
8,COC1/C=C/OC2(C)Oc3c(C)c(O)c4c(O)c(c(C=NOC(c5ccccc5)c5ccccc5)c(O)c4c3C2=O)NC(=O)/C(C)=C/C=C/C(C)C(O)C(C)C(O)C(C)C(OC(C)=O)C1C (stereo not given),3.6% (active)
9,O=C1C=C(Nc2cccc(Br)c2)c2ccccc2C1=O,90.2%
10,COc1ccc2nc(SCC(=O)Nc3ccccc3C)[nH]c2c1,98%
11,COc1ccc(-c2c(NC(=O)Nc3ccc(Cl)c(C(F)(F)F)c3)cnn2-c2ccc(S(N)(=O)=O)cc2)cc1,26.7%
12,Cc1ccc(NC(=S)N/C=C(\c2ccccc2)S(=O)Cc2ccccc2)c(C)c1 (stereo not given),100%
13,Oc1c(Br)c(Br)c(O)c(Br)c1Br,102%
14,COc1ccc(-c2cc(-c3cc(OC)c(OC)c(OC)c3)nc(N3CCOCC3)c2C#N)cc1,76%
15,COc1ccc(/C=C/C(=O)c2ccc(NC(=O)CN3CCN(c4cc5c(cc4F)c(=O)c(C(=O)O)cn5C4CC4)CC3)cc2)cc1,99.1%
16,N#CCc1csc(Cc2ccccc2)n1,107%
17,Cc1cnc(NC(=O)Nc2cc(Br)c(C)cc2OC[C@@H]2CNCCO2)cn1,-26.7% (active)
18,CC(=O)O.CN1[CH-]N(Cc2ccc(C#N)cc2)c2ccccc21.[Ag+],97%
19,CCOC(=O)C(=O)CC(=O)c1ccccc1,96.9%
20,COC(=O)/C=C1/SC(=Nc2ccc(F)cc2)N(CCc2c[nH]c3ccc(O)cc23)C1=O,36%
21,C/C(=N\O)c1ccc(NC(=O)CSc2nnc(-c3cc(-c4ccc(S(N)(=O)=O)cc4)nc4ccccc34)n2-c2ccccc2)cc1,63.1%
22,O=C(Nc1cc(F)cc2cccnc12)c1cnc(N2CCNCC2)cn1,-5.12% (active)
23,Ic1ccccc1I,98.9%
24,CC(=C(c1ccc(OCCN2CCCCC2)cc1)c1ccc(OCCN2CCCCC2)cc1)c1ccc(Cl)cc1,-79.6% (active)
25,N/C(=N\S(=O)(=O)c1ccccc1)Nc1nc2ccccc2s1,91%
26,CCOC(=O)C(=CCC(C)C)C(=O)OCC,98%
